We go through 26 molecules from PubChem BioAssay (NCATS).

Records with an inconclusive call do not appear. Unmarked numbers belong to inactive results. Calls of active or inactive are those of the source. The call rests on the fitted dose curve; in most records, active means well fitted curve in the direction sought with a large enough effect; inconclusive means small, poorly fitted or top-dose-only effect, or another doubt; inactive means no such curve, though single readings can be large; an effect the other way counts as inactive or inconclusive.

The target of assay [1] is Cellular tumor antigen p53 (Homo sapiens) (UniProt P04637). The assay is described as follows: Primary qHTS for small molecule compounds that upregulate eGFP-tagged delta133p53alpha (in N-terminal) cells. (AID 2060322). Further: nearly all actives have a fitted effect of over 75% in size. Further: potency means the concentration at half of the fitted maximal effect.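 On activation: cells pre-induced with doxycycline then dosed without doxycycline; series mostly up to about 56 µM; 0% = DMSO vehicle and 100% = reference activator.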 Particulars: NCI-H358 eGFP-delta133p53alpha fluorescence, 24 h; activation: active compounds read high. The method in brief: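 NCI-H358 cells pre-induced 24 h with 10 ng/ml doxycycline for eGFP-delta133p53alpha, plated dox-free and exposed 24 h at 37C to titrated compounds. Fixed, Hoechst-stained; gated GFP peak intensity by laser scanning cytometry, normalized to DMSO (0%) and 57.5 uM 5-azacytidine (100%).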
Sequence of Cellular tumor antigen p53 (Homo sapiens) (P04637 whole entry, looked up): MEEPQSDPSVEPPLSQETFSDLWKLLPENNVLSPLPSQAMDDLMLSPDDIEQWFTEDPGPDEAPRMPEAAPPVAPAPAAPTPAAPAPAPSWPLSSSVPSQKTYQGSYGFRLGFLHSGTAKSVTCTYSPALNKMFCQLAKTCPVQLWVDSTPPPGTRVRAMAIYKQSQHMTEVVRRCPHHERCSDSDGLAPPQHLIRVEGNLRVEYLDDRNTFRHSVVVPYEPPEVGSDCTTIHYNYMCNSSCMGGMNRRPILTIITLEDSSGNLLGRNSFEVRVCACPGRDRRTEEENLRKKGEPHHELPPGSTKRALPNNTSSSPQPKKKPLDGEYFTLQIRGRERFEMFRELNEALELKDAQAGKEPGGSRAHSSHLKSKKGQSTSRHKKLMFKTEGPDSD

The target of assay [2] is Aldehyde dehydrogenase, mitochondrial (Homo sapiens) (UniProt P05091). Nature of the assay: qHTS for Inhibitors of the Aldehyde Dehydrogenase Family (ALDH2) Primary screen (AID 2061308).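 Further: plate controls were vehicle for no effect and reference inhibitor for full effect; nearly all actives have a fitted effect of over 55% in size.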
The target of assay [3] is Retinaldehyde dehydrogenase 3 (Homo sapiens) (UniProt P47895). The assay is described as follows: qHTS for Inhibitors of the Aldehyde Dehydrogenase Family (ALDH1A3) Primary screen (AID 2061315).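 Further: plate controls were DMSO vehicle for no effect and reference inhibitor for full effect.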

Regarding `CCC(=O)O[C@]1(C(=O)CCl)[C@@H](C)C[C@H]2[C@@H]3C[C@H](F)C4=CC(=O)C=C[C@]4(C)[C@@]3(F)[C@@H](O)C[C@@]21C`, the activation in assay [1] is 17.9%. Further, the Potency entry in assay [2] and in assay [3] was “inactive” each time.

In the case of `COc1ccccc1CC(C(=O)O)N(C)C(=O)c1ccccc1` (stereo not drawn), the activation in assay [1] is -8.04%. The Potency result in assay [2] and in assay [3] was “inactive” each time.

Take `C/C(CO)=C1/CCC23COC(C2)C(O)(C(=O)O)CCC13` (stereo not drawn): in assay [1], the activation was 0%. In addition, the Potency result in assay [2] and in assay [3] was “inactive” throughout.

With `CC(=O)C1CCC(=O)N1Cc1ccccc1` (stereo not drawn), the activation in assay [1] is -13.7%. In addition, the Potency result in assay [2] and in assay [3] was “inactive” each time.

On to `CCCN1CCC(c2cccc(S(C)(=O)=O)c2)CC1`, for which, in assay [1], the activation was -11.9%. Also, the Potency result in assay [2] and in assay [3] was “inactive” throughout.

For `CC1(O)CC(O)C2(O)C=COC(O[C@@H]3O[C@H](CO)[C@@H](O)[C@H](O)[C@H]3O)C12` (stereo partly drawn), the activation in assay [1] was 0.893%. Moreover, the Potency entry in assay [2] and in assay [3] was “inactive” in each case.

Turning to `O=C(OCC1OC(Oc2ccc(O)cc2COC(=O)C2(O)C(O)CCC(=O)C2OC(=O)C2C=CCC2)C(OC(=O)C2C=CCC2)C(O)C1O)C1C=CCC1` (stereo not drawn), the activation in assay [1] was -3.05%. The Potency result in assay [2] and in assay [3] was “inactive” each time.

As to `CC1(C)CC[C@]2(C(=O)O)CC[C@]3(C)C(=CCC4[C@@]5(C)CC[C@H](O[C@@H]6O[C@H](C(=O)O)[C@@H](O)[C@H](O)[C@H]6O)C(C)(CO)C5CC[C@]43C)C2C1` (stereo partly drawn), the activation in assay [1] is 12.2%. Further, the Potency result in assay [2] and in assay [3] was “inactive” in each case.

With `CCC(C)CC(=O)OC1C(=O)C(CO)=CC(O)C1C(C)C` (stereo not drawn), the Potency in assay [1] is 23.9 µM (active). For the same molecule, the Potency entry in assay [2] and in assay [3] was “inactive” in each case.

Turning to `COC(=O)C12C(=O)C(C)=C(O)C1(C)C(C)=CC1C34CCC(OC3=O)C(C)(C)C4CCC12C` (stereo not drawn), in assay [1], the activation was -16%. Also, the Potency entry in assay [2] and in assay [3] was “inactive” each time.

For `O=C(CC1C(=O)Nc2ccccc21)OC[C@H]1O[C@@H](OCCc2ccc(O)cc2)[C@H](O)[C@@H](O)[C@@H]1O` (stereo partly drawn), the activation in assay [1] is 0%. Also, the Potency result in assay [2] and in assay [3] was “inactive” throughout.

With `CO[C@@H]1CC(OC2CCC3(C)C(CCC45CCC(C6=CC(=O)OC6)C(C)(CCC43)C5=O)C2)O[C@H](C)[C@@H]1O[C@@H]1O[C@H](CO[C@@H]2O[C@H](CO)[C@@H](O)[C@H](O)[C@H]2O)[C@@H](O)[C@H](O)[C@H]1O` (stereo partly drawn), the activation in assay [1] was 1.53%. In addition, the Potency entry in assay [2] and in assay [3] was “inactive” each time.

As to `COc1ccc(CCO[C@@H]2O[C@H](CO[C@@H]3OC[C@H](O)[C@H](O)[C@H]3O)[C@@H](O)[C@H](O)[C@H]2O)cc1`, the activation in assay [1] was -20.6%. The Potency result in assay [2] and in assay [3] was “inactive” each time.

Regarding `CC1(C)C[C@@H]2[C@H](C1)[C@@]1(C)C[C@]13C(O)OC[C@]3(O)[C@H]2O` (stereo partly drawn), in assay [1], the activation is 6.25%. For the same molecule, the Potency result in assay [2] and in assay [3] was “inactive” in each case.

On to `Cc1cc2sc(NC(=O)Cc3ccccc3)nc2cc1Cl`, for which, in assay [1], the activation was -6.25%. Also, the Potency entry in assay [2] and in assay [3] was “inactive” each time.

Consider `CC(=O)OC/C(=C/C(=O)O)CC[C@@H]1C(C)=CC(=O)[C@@H]2C(C)(C)CCC[C@@]12C`, for which the activation in assay [1] was -23.7%. Further, the Potency entry in assay [2] and in assay [3] was “inactive” throughout.

`C=C1CC2OC(=O)C(COC)C2C(OC(=O)/C(C)=C\C)CC2(C)OC1=CC2=O` (stereo not drawn): in assay [1], the Potency is 14.8 µM (active). The Potency result in assay [2] and in assay [3] was “inactive” throughout.

Consider `CCOC(=O)c1cnn(-c2ccccc2)c1NC(=O)c1cc2nc(-c3ccco3)cc(C(F)(F)Cl)n2n1`, for which, in assay [1], the activation was 0.955%. Further, the Potency result in assay [2] and in assay [3] was “inactive” throughout.

With `CC1CCC2C(C)(C)[C@@H](O)CC[C@]2(C)C12Cc1c(O)cc3c(c1O2)CN(C(CCC(=O)O)C(=O)O)C3=O` (stereo partly drawn), in assay [1], the activation was 23.2%. In addition, the Potency result in assay [2] and in assay [3] was “inactive” throughout.

Consider `COc1cc(C2c3cc(O)c(OC)cc3CC(CO)C2CO)ccc1O` (stereo not drawn), for which the activation in assay [1] is 8.93%. For the same molecule, the Potency entry in assay [2] and in assay [3] was “inactive” in each case.

On to `C=C1CCC2C(OC(=O)C2(O)COC(C)=O)C2C(=C)C(O)CC12` (stereo not drawn), for which the activation in assay [1] is -3.82%. Also, the Potency result in assay [2] and in assay [3] was “inactive” throughout.

As for `C/C=C1/[C@H](O[C@@H]2O[C@H](CO)[C@@H](O)[C@H](O)[C@H]2O)OC=C2C(=O)O[C@@H]3C[C@@H](C(C)CO)[C@H](COC(=O)C[C@H]21)[C@H]3C` (stereo partly drawn), the activation in assay [1] is -3.57%. The Potency entry in assay [2] and in assay [3] was “inactive” throughout.

For `O=[N+]([O-])c1ccc(Oc2ccc3c(c2)CCC(c2ccccc2)O3)nc1` (stereo not drawn), in assay [1], the activation was 2.33%. Further, the Potency result in assay [2] and in assay [3] was “inactive” in each case.

As for `C=C(CCO[C@@H]1O[C@H](CO)[C@@H](O)[C@H](O)[C@H]1O)C(=O)O`, the activation in assay [1] was -22.3%. Further, the Potency entry in assay [2] and in assay [3] was “inactive” each time.

Regarding `CC(C)=CCc1cc2c(cc1O)OC[C@H]1c3ccc(O)cc3O[C@@H]21`, the activation in assay [1] was -3.82%. For the same molecule, the Potency result in assay [2] and in assay [3] was “inactive” throughout.

For `CC(C)CCC[C@@H](C)[C@H]1CC[C@H]2[C@@H]3CC(=O)[C@H]4C[C@@H](O)CC[C@]4(C)[C@H]3CC[C@]12C`, the activation in assay [1] was -7%. The Potency result in assay [2] and in assay [3] was “inactive” each time.
